From PubChem BioAssay (NCATS)
Records with an inconclusive call do not appear. A call without a number means that no potency is given here. Calls of active or inactive are those of the source. Calls come from the whole dose curve; as a rule, active = well fitted inhibition curve with a large enough effect; inconclusive = small, poorly fitted or top-dose-only effect; inactive = flat fitted curve, though single readings scatter.

The compounds below were run on NIH3T3 (assay: qHTS assay to identify novel small-molecules to repurpose for Merkel cell carcinoma treatment (AID 1296009; note: nearly all actives have a fitted effect of over 60% in size)). Conditions: MCC and control cell lines, CellTiter-Glo viability, 72 h; series mostly up to 44.8 µM.
Source text: MCC is a rare and aggressive neuroendocrine skin cancer with limited treatment options. Approximately 80% of MCCs have the Merkel cell polyomavirus (MCPyV) DNA integrated into the host genome (virus-positive: VP-MCC) and viral oncogenes drive oncogenesis. The remaining MCCs are virus-negative (VN-MCC) and are caused by UV mutagenesis. To identify novel treatments for VP-MCC and/or VN-MCC we screened three VP-MCC cell lines (WAGA, MKL-1, MKL-2), three VN-MCC cell lines (MCC-13, MCC-26, UISO), and four immortalized, non-transformed control cell lines (HaCaT, HEK293T, CRL7250, NIH-3T3) against ~2,400 compounds in the NCGC Pharmaceutical Collection (NPC) and ~1,900 compounds in the Mechanism Interrogation PlatE (MiPE). Using cell viability as a readout (CellTiter-Glo assay) we found both overlapping and distinct drugs that can be repurposed for the treatment of VP-MCC and VN-MCC.
A high-throughput screen was conducted in 1536-well white flat bottom plates (Corning) on a Kalypsys robotic system. Cell lines WAGA, MKL-1, MKL-2, MCC-13, MCC-26, UISO, HaCaT, HEK293T, CRL7250, and NIH-3T3 were screened against 2 small molecule annotated drug libraries NPC and MIPE in dose response (8 and 11 pt. respectively) measuring cell viability after 72 hours of incubation. […] A 1,536 pintool (Kalypsys) was used to transfer 23 nL of compound in DMSO to the 1,536-well assay plates. After 72 hr incubation at 37 degree celsius, 2.5 uL of CellTiter-Glo (Promega) was dispensed into each well using a BiorapTR. Plates were incubated at room temperature for 10 min, transferred to a ViewLux (PerkinElmer) and the luminescence was recorded using an exposure time of 2 seconds. Relative luminescence units (RLUs) were normalized to in-plate controls (no cells as a positive (cytotoxicity) control, DMSO as negative control) and the normalized data was processed using NCATS in-house software.

| SMILES | Potency | outcome |
| --- | --- | --- |
| C=CCCN1CCC2(CC1)CN(C(=O)c1c(F)cccc1F)c1ccc(Cl)cc12 | inactive |  |
| CCOC(=O)CCNc1cc(N2CCc3ccccc3CC2)nc(-c2cccnc2)n1 | inactive |  |
| COc1cc2ncnc(Nc3cccc(I)c3)c2cc1OC | inactive |  |
| O=C(c1ccccn1)N(Cc1cccs1)C1(C(=O)NC2CCCCC2)CCCCC1 | inactive |  |
| CC(=O)O[C@@H]1CC[C@@]2(C)C(CC[C@]3(C)C2[C@H](O)C=C2[C@H]4[C@@H](C)[C@H](C)CC[C@]4(C)CC[C@]23C)[C@@]1(C)C(=O)O (stereo not given in full) | inactive |  |
| O=c1[nH]c2ccccc2n1CCN1CCN(c2cccc(C(F)(F)F)c2)CC1 | inactive |  |
| CCCCc1ccc(NS(=O)(=O)c2ccc(F)cc2)cc1 | inactive |  |
| CCC(C)C1NC(=O)C(Cc2ccccc2)NC(=O)C(CCCCCC(=O)C(O)CO)NC(=O)C2CCCCN2C1=O (stereo not given) | inactive |  |
| O=C1Cc2c([nH]c3ccc(Br)cc23)-c2ncccc2N1 | inactive |  |
| COc1cc2nc(N3CCN(C(=O)COc4c(OC)cccc4C(C)C)CC3)nc(N)c2cc1OC | inactive |  |
| CCCCOC(=O)NS(=O)(=O)c1sc(CC(C)C)cc1-c1ccc(Cn2ccnc2)cc1 | inactive |  |
| CCC(C)C(=O)OC12C(OC(C)=O)C(C)C3(O)C(C=C(CO)CC4(O)C(=O)C(C)=CC43)C1C2(C)C (stereo not given) | inactive |  |
| CC(C)(F)CC(NC(c1ccc(-c2ccc(S(C)(=O)=O)cc2)cc1)C(F)(F)F)C(=O)NC1(C#N)CC1 (stereo not given) | inactive |  |
| C/C=C/[C@@H]1C=C[C@@H]2C[C@H](C)CC[C@H]2[C@]1(C)/C(O)=C1/C(=O)[C@@H](CO)N(C)C1=O | inactive |  |
| CCCCCCCOc1cc2c(cc1/C(C)=C/c1ccc(C(=O)O)cc1)C(C)(C)CCS2(=O)=O | inactive |  |
| CC1OC(=O)C[C@@H]2C(C(=O)O)=CO[C@@H](O[C@H]3O[C@H](CO)[C@@H](O)[C@H](O)[C@H]3O)[C@H]12 (stereo not given in full) | inactive |  |
| CCN(CC)C(=O)C(c1ccccc1)N1CCN(c2ccc(NC(=O)c3ccccc3-c3cccnc3)cc2F)CC1 (stereo not given) | inactive |  |
| CN(C)CCOc1cc(NS(=O)(=O)c2c(Cl)cc(C(F)(F)F)cc2Cl)ccc1Cl | inactive |  |
| CC(C)(O)c1ccc2c(c1)ncn2-c1cccc(-c2ccccc2C#N)c1 | inactive |  |
| CCCNCCc1ccc(NS(=O)(=O)c2ccc(OC(F)(F)F)cc2)cc1 | inactive |  |

| SMILES | Potency | outcome |
| --- | --- | --- |
| CC(=O)OC(C)(C)/C=C/C(=O)[C@](C)(O)[C@H]1C(O)C[C@@]2(C)[C@@H]3CC=C4[C@@H](C=C(O[C@@H]5O[C@H](CO)[C@@H](O)[C@H](O)[C@H]5O)C(=O)C4(C)C)[C@]3(C)C(=O)C[C@]12C (stereo not given in full) | inactive |  |
| COC(=O)N1CC2(CC2)C[C@H](C(=O)NO)[C@H]1C(=O)N1CCN(c2ccccc2)CC1 | inactive |  |
| Cn1nc(C(C)(C)C)cc1C(=O)N[C@@H](Cc1cccc(Cl)c1)C(=O)NCC#N | inactive |  |
| Cc1cc(NC(=O)NCCN2CCC(O)(Cc3ccccc3)CC2)c2ccccc2n1 | inactive |  |
| COc1cc2ncc(-c3ccccc3)nc2cc1OC | inactive |  |
| O=C(Nc1ccn(Cc2ccc(O)cc2C(F)(F)F)n1)c1c(F)cccc1F | inactive |  |
| NC(=O)c1cccc2[nH]c(-c3ccc(C4CCCN4)cc3F)nc12 (stereo not given) | inactive |  |
| CO[C@H]1O[C@@H]2O[C@@]3(C)CCC4[C@H](C)CCC([C@H]1C)[C@]42OO3 (stereo not given in full) | inactive |  |
| C=C1CCC2C(C)(C)CCCC2(C)C1CC/C(C)=C\CO (stereo not given) | inactive |  |
| COc1cc(F)c(C(C)C)cc1-c1ccc(C(F)(F)F)cc1CN1C(=O)OC(c2cc(C(F)(F)F)cc(C(F)(F)F)c2)C1C (stereo not given) | inactive |  |
| CC1(C)CCC(C)(C)c2cc(C#Cc3ccc(C(=O)O)cc3)ccc21 | inactive |  |
| CCOC(=O)N1CCC(N2CCC[C@@H](NC(=O)c3ccccc3C)C2)CC1 | inactive |  |
| C=C1[C@H]2CC[C@H](C(=O)O)[C@@]23CC[C@H](C3)C1(C)C | inactive |  |
| C=C1CO[C@@]2(O[C@H]3CC4C5CC=C6C[C@@H](O)C[C@@H](O[C@@H]7OC[C@H](O)[C@H](O[C@@H]8OC[C@@H](O)[C@H](O)[C@H]8O)[C@H]7O[C@@H]7O[C@@H](C)[C@H](OC(C)=O)[C@@H](OC(C)=O)[C@H]7OC(C)=O)[C@]6(C)C5CC[C@]4(C)[C@@H]3[C@@H]2C)[C@@H](O)[C@H]1OC1OC(C)C(O)C(O)C1O (stereo not given in full) |  | inactive [at 9.27 µM] |
| CCC(C)C(=O)O[C@H]1[C@@H](OC(=O)c2ccoc2)C[C@](C)(O)[C@]23OC(C)(C)[C@H](C[C@H](OC(=O)c4ccoc4)[C@]12COC(C)=O)[C@H]3OC(C)=O (stereo not given in full) | inactive |  |
| CCN1CCC[C@@H]1CNC(=O)c1ccc2c(c1)NC(=O)c1cccc(C)c1S2 | inactive |  |
| O=S(=O)(N[C@H]1CCCC[C@@H]1N1CCOCC1)c1ccc(Cl)cc1 | inactive |  |
| COC1CC(O[C@H]2CC[C@]3(C)C4CC[C@@]5(C)C(=O)[C@]4(CC[C@@H]3C2)CC[C@@H]5C2=CC(=O)OC2)OC(C)C1OC1OC(COC2OC(CO)C(O)C(O)C2O)C(O)C(O)C1O (stereo not given in full) |  | inactive [at 9.27 µM] |
| CNCCCC1(c2ccccc2)OC(C)(C)c2ccccc21 (stereo not given) | inactive |  |
| CC#CCn1c(N2CCCC(N)C2)nc2c1c(=O)n(Cc1nc(C)c3ccccc3n1)c(=O)n2C (stereo not given) | inactive |  |
